Test results: PubChem BioAssay AID1159580 (chemical genetic matrix, 2015)
The campaign covered roughly 5,500 compounds. About 2,000 (36%) were called active. Another 18% or so got no clear call; they are omitted. Cut-off read from the data, not from the text of the source: active = normalized growth mostly below about 0.91 (no sharp cut-off); inconclusive = no clear call, values can overlap the other calls; inactive = mostly above about 0.92. The list shows a part of the results.

Assay: chemical genetic growth profiling, strain panel (AID 1159580);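 note: tested at 20 µM; growth read once vehicle control cultures reached saturation at 30 °C; 1 = growth at the plate median or of vehicle wells; lower values mean less growth of the strain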
Conditions: S. cerevisiae deletion strains, growth OD
[1] = locus YAL013W, strain DEP1, stronger effect = lower value
[2] = locus YBR229C, strain ROT2, stronger effect = lower value
[3] = locus YDL101C, strain DUN1, stronger effect = lower value
[4] = locus YDR150W, strain NUM1, stronger effect = lower value
[5] = locus YEL061C, strain CIN8, stronger effect = lower value
[6] = locus YGR078C, strain PAC10, stronger effect = lower value
[7] = locus YHR030C, strain SLT2, stronger effect = lower value
[8] = locus YHR087W, strain rtc3, stronger effect = lower value
[9] = locus YJL187C, strain SWE1, stronger effect = lower value
[10] = locus YJR043C, strain POL32, stronger effect = lower value
[11] = locus YJR075W, strain HOC1, stronger effect = lower value
[12] = locus YLR039C, strain RIC1, stronger effect = lower value
[13] = locus YLR058C, strain SHM2 (second series), stronger effect = lower value
[14] = locus YLR085C, strain ARP6, stronger effect = lower value
[15] = locus YLR262C, strain YPT6, stronger effect = lower value
[16] = locus YML094W, strain GIM5, stronger effect = lower value
[17] = locus YMR219W, strain ESC1, stronger effect = lower value
[18] = locus YMR263W, strain SAP30, stronger effect = lower value
[19] = locus YNL153C, strain GIM3, stronger effect = lower value
[20] = locus YNL298W, strain CLA4 (second series), stronger effect = lower value
[21] = locus YNL322C, strain KRE1, stronger effect = lower value
[22] = locus YNR030W, strain Alg12, stronger effect = lower value
[23] = locus YPL055C, strain LGE1, stronger effect = lower value
[24] = locus YPL241C, strain CIN2, stronger effect = lower value
[25] = locus YPR135W, strain CTF4, stronger effect = lower value
[26] = locus YAR019C, strain CDC15, stronger effect = lower value
[27] = locus YBL105C, strain PKC1, stronger effect = lower value
[28] = locus YBR135W, strain CKS1, stronger effect = lower value
[29] = locus YBR136W, strain MEC1, stronger effect = lower value
[30] = locus YBR160W, strain CDC28, stronger effect = lower value
[31] = locus YDL017W, strain CDC7, stronger effect = lower value
[32] = locus YDL028C, strain MPS1, stronger effect = lower value
[33] = locus YDL108W, strain KIN28, stronger effect = lower value
[34] = locus YDL132W, strain cdc53, stronger effect = lower value
[35] = locus YDL214C, strain PRR2, stronger effect = lower value
[36] = locus YDR052C, strain DBF4, stronger effect = lower value
[37] = locus YDR054C, strain cdc34, stronger effect = lower value
[38] = locus YDR226W, strain ADK1, stronger effect = lower value
[39] = locus YDR477W, strain SNF1, stronger effect = lower value
[40] = locus YER123W, strain YCK3, stronger effect = lower value
[41] = locus YER133W, strain GLC7, stronger effect = lower value
[42] = locus YFL009W, strain cdc4, stronger effect = lower value
[43] = locus YFL029C, strain CAK1, stronger effect = lower value
[44] = locus YFR003C, strain YPI1, stronger effect = lower value
[45] = locus YFR019W, strain FAB1, stronger effect = lower value
[46] = locus YFR028C, strain CDC14, stronger effect = lower value
[47] = locus YGR040W, strain KSS1, stronger effect = lower value
[48] = locus YGR052W, strain FMP48, stronger effect = lower value
[49] = locus YGR092W, strain DBF2, stronger effect = lower value
[50] = locus YHR079C, strain IRE1, stronger effect = lower value
[51] = locus YHR082C, strain KSP1, stronger effect = lower value
[52] = locus YHR205W, strain SCH9, stronger effect = lower value
[53] = locus YIL147C, strain SLN1, stronger effect = lower value
[54] = locus YJL095W, strain BCK1, stronger effect = lower value
[55] = locus YJL128C, strain PBS2, stronger effect = lower value
[56] = locus YJL157C, strain FAR1, stronger effect = lower value
[57] = locus YJR016C, strain ILV3, stronger effect = lower value
[58] = locus YJR066W, strain TOR1 (second series), stronger effect = lower value
[59] = locus YJR066W, strain TOR1, stronger effect = lower value
[60] = locus YKL048C, strain ELM1, stronger effect = lower value
[61] = locus YKL067W, strain YNK1, stronger effect = lower value
[62] = locus YKL101W, strain HSL1, stronger effect = lower value
[63] = locus YKL193C, strain SDS22, stronger effect = lower value
[64] = locus YKL203C, strain TOR2, stronger effect = lower value
[65] = locus YLR113W, strain HOG1, stronger effect = lower value
[66] = locus YLR133W, strain CKI1, stronger effect = lower value
[67] = locus YLR403W, strain SFP1, stronger effect = lower value
[68] = locus YML070W, strain DAK1, stronger effect = lower value
[69] = locus YMR001C, strain CDC5, stronger effect = lower value
[70] = locus YMR205C, strain PFK2 (second series), stronger effect = lower value
[71] = locus YMR277W, strain FCP1, stronger effect = lower value
[72] = locus YNL006W, strain LST8, stronger effect = lower value
[73] = locus YNL020C, strain ARK1, stronger effect = lower value
[74] = locus YNL161W, strain CBK1, stronger effect = lower value
[75] = locus YNL183C, strain NPR1, stronger effect = lower value
[76] = locus YNL207W, strain RIO2, stronger effect = lower value
[77] = locus YNL222W, strain SSU72, stronger effect = lower value
[78] = locus YNL307C, strain MCK1 (second series), stronger effect = lower value
[79] = locus YOL078W, strain AVO1, stronger effect = lower value
[80] = locus YOL136C, strain PFK27, stronger effect = lower value
[81] = locus YOR061W, strain CKA2, stronger effect = lower value
[82] = locus YOR119C, strain RIO1, stronger effect = lower value
[83] = locus YOR231W, strain MKK1, stronger effect = lower value
[84] = locus YOR329C, strain SCD5, stronger effect = lower value
[85] = locus YPL031C, strain PHO85, stronger effect = lower value
[86] = locus YPL153C, strain RAD53, stronger effect = lower value
[87] = locus YPL204W, strain HRR25, stronger effect = lower value
[88] = locus YPL209C, strain IPL1, stronger effect = lower value
[89] = locus YPL256C, strain CLN2, stronger effect = lower value
[90] = locus YPR025C, strain CCL1, stronger effect = lower value
[91] = locus YPR106W, strain ISR1, stronger effect = lower value
[92] = locus YPR111W, strain DBF20, stronger effect = lower value
[93] = strain NNK1, stronger effect = lower value
[94] = strain TSCII, stronger effect = lower value

Measured: normalized growth

N#C/C(=C\c1cccn1-c1ccc(OC(F)(F)F)cc1)S(=O)(=O)c1ccccc1
active: [14] 1.23 [resistant] | [25] 1.38 [resistant]
inactive: [1] 1.05 | [2] 1 | [3] 0.982 | [4] 1.03 | [5] 1.02 | [6] 1.02 | [7] 1.04 | [8] 1.02 | [9] 1.01 | [10] 0.986 | [11] 0.988 | [12] 1 | [13] 0.995 | [15] 0.976 | [16] 1.07 | [17] 1.01 | [18] 1 | [19] 1.03 | [20] 1.03 | [21] 1 | [22] 1.05 | [23] 1.14 | [24] 1.09

N#C/C(=C\c1ccc(Oc2ccccc2)nc1)S(=O)(=O)c1ccccc1
inactive: [1] 0.996 | [2] 1 | locus YCL061C, strain MRC1, stronger effect = lower value 0.976 | [3] 1 | [4] 0.984 | [5] 1.01 | [6] 1 | [7] 0.978 | [8] 1 | [9] 0.993 | [10] 0.981 | [11] 0.99 | locus YKL190W, strain CNB1, stronger effect = lower value 1 | [12] 0.95 | [13] 1.01 | [14] 0.998 | [15] 1.02 | [16] 1.02 | [17] 1 | [18] 0.956 | locus YMR307W, strain GAS1, stronger effect = lower value 0.884 | [19] 0.993 | [20] 0.939 | [21] 1 | [22] 0.997 | locus YOL006C, strain TOP1, stronger effect = lower value 0.922 | [23] 0.988 | [24] 0.996 | [25] 0.955

CC1(C)OC(=O)C(=Cc2cccn2-c2ccc(OC(F)(F)F)cc2)C(=O)O1
inactive: [26] 0.966 | [27] 0.995 | [28] 0.996 | [29] 0.987 | [30] 0.985 | [31] 0.999 | [32] 0.972 | [3] 0.979 | [33] 0.989 | [34] 0.99 | [35] 0.899 | [36] 0.989 | [37] 0.972 | [38] 0.963 | [39] 0.898 | [40] 0.884 | [41] 0.944 | [42] 0.96 | [43] 0.967 | [44] 0.993 | [45] 0.942 | [46] 0.964 | [47] 0.91 | [48] 0.921 | [49] 0.881 | [50] 0.875 | [51] 0.861 | [52] 0.801 | [53] 0.976 | [54] 0.832 | [55] 0.918 | [56] 0.948 | [57] 0.979 | [58] 0.987 | [59] 0.829 | [60] 0.931 | [61] 0.915 | [62] 0.89 | [63] 0.973 | [64] 0.989 | [66] 0.923 | [67] 0.92 | [68] 0.909 | [69] 0.97 | [70] 0.93 | [71] 0.954 | [72] 0.975 | [73] 0.922 | [74] 0.982 | [75] 0.894 | [76] 0.986 | [77] 0.98 | [78] 0.887 | [79] 0.973 | [80] 0.908 | [81] 0.916 | [82] 0.936 | [83] 0.827 | [84] 0.986 | [85] 0.914 | [86] 0.916 | [87] 0.923 | [88] 0.991 | [90] 1 | [91] 0.967 | [92] 0.939 | [93] 0.976 | [94] 0.968
active: [7] 0.673 | [65] 0.768 | [89] 0.782

CC1(C)OC(=O)C(=Cc2cccn2-c2ccc(C(F)(F)F)cc2)C(=O)O1
inactive: [26] 1.01 | [27] 1.03 | [28] 1.04 | [29] 1.03 | [30] 1.02 | [31] 1.04 | [32] 1.01 | [3] 1 | [33] 1.02 | [34] 1.03 | [35] 0.913 | [36] 1.01 | [37] 1.02 | [38] 1.03 | [39] 0.908 | [40] 0.896 | [41] 0.963 | [42] 1.02 | [43] 0.998 | [44] 1.03 | [45] 0.941 | [46] 0.999 | [47] 0.921 | [48] 0.954 | [49] 0.921 | [50] 0.86 | [51] 0.901 | [52] 0.775 | [53] 1.02 | [54] 0.844 | [55] 0.931 | [56] 0.946 | [57] 1.01 | [58] 0.958 | [59] 0.844 | [60] 0.88 | [61] 0.912 | [62] 0.885 | [63] 1.02 | [64] 1.01 | [66] 0.916 | [67] 0.898 | [68] 0.912 | [69] 1 | [70] 0.93 | [71] 1 | [72] 1 | [73] 0.914 | [74] 1.03 | [75] 0.917 | [76] 1.03 | [77] 1.02 | [78] 0.859 | [79] 1.01 | [80] 0.884 | [81] 0.818 | [82] 0.944 | [83] 0.83 | [84] 1.03 | [85] 0.917 | [86] 0.901 | [87] 0.905 | [88] 1.03 | [90] 1.03 | [91] 0.99 | [92] 0.964 | [93] 0.988 | [94] 0.991
active: [7] 0.686 | [65] 0.711 | [89] 0.777
